Test results from PubChem BioAssay AID1445 (SRMLSC, 2008).
Hit rate of the full screen: of about 220,000 compounds, about 910 (0.41%) were called active.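 The calls were made as follows: active = primary inhibition above the hit cutoff, then over 50% inhibition at one or more dose response concentrations (cut at about 23% in these data, passing the limit was not always enough); inconclusive = conflicting primary data, or primary hits not chosen for dose response; inactive = low primary inhibition, or under 50% at every dose.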 Only a selection was taken, and actives are over-represented in it overall. Measured potencies and affinities stand elsewhere.

Each molecule was assayed against Aminopeptidase N (Plasmodium falciparum (isolate 3D7)) (UniProt O96935) (assay: malaria alanyl aminopeptidase activity blockers – biochemical, fluorogenic H-Leu-NHMec substrate, 1536-well (AID 1445;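 also: plate controls were DMSO full reaction for no effect and no enzyme background for full effect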)). Details: recombinant M1AAP, H-Leu-NHMec fluorogenic kinetic assay; at 30 µM, stronger effect = higher value unless noted.
Chain of Aminopeptidase N (Plasmodium falciparum (isolate 3D7)) (O96935 whole entry, looked up): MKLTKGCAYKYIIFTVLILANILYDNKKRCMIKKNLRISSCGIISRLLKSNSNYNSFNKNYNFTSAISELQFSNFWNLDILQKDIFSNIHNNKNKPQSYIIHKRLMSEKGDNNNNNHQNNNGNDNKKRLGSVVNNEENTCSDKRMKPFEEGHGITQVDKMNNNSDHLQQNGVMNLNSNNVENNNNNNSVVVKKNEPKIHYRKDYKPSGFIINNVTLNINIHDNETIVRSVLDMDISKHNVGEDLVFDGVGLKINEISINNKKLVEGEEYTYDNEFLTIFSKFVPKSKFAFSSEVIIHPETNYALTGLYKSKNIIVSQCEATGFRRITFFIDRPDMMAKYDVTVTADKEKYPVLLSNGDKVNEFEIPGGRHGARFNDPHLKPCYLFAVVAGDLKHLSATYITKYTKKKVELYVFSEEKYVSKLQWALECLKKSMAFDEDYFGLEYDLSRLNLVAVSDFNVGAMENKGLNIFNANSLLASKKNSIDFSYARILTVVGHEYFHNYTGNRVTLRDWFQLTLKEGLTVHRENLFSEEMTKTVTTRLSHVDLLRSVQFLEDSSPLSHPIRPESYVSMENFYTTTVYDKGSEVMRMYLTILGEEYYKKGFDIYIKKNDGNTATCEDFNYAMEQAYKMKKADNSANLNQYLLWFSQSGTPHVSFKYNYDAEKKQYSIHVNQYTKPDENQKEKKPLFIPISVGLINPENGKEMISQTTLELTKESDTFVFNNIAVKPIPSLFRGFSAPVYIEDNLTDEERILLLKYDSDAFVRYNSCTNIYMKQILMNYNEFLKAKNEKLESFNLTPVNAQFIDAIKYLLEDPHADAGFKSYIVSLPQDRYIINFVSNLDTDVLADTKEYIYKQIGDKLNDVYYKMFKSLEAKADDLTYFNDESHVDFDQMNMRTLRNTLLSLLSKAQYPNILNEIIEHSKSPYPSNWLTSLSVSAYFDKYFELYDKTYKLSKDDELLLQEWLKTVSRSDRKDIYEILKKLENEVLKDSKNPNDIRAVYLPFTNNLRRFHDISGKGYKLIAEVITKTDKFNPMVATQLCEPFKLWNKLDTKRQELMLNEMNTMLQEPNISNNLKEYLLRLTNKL

Compound	inhibition
Cn1cc(-c2nnnn2-c2ccc(Cl)cc2)c(=O)c2ccccc21	-1.66% (inactive)
CCCCc1cc(=O)oc2cc(OCC(=O)N(CC)CC)c(Cl)cc12	6.8% (inactive)
Cc1nc(SCC(=O)O)c2oc3ccccc3c2n1	3.31% (inactive)
O=C1CC(N(Cc2ccc3c(c2)OCO3)C(=O)Nc2ccc(F)cc2)C(=O)N1c1ccccc1 (configuration not stated)	20.8% (inactive)
Cc1ccc(N2C(=O)CC(Sc3nc(-c4ccccc4)c4cc(Cl)ccc4n3)C2=O)c(C)c1 (configuration not stated)	8.91% (inactive)
COCCNC(=O)CN(C(=O)Cn1nnc2ccccc21)c1ccccc1	6.84% (inactive)
O=c1c(-c2nc3ccccc3s2)cccn1Cc1ccc(Cl)cc1	2.06% (inactive)
CCOC(=O)c1ccc(C(=O)OCC)nc1	-0.25% (inactive)
CC(NC(=S)Nc1ccc(F)cc1)C(c1cccs1)N1CCOCC1 (configuration not stated)	1.91% (inactive)
Nc1nonc1C(=O)N/N=C/c1ccc(Br)o1	15.9% (inactive)
Cc1ccc(-c2nc3cc(N)ccc3o2)cc1	6.2% (inactive)
CCOc1ccccc1N(C(=O)Nc1ccc(Cl)cc1)C1=NCCS1	-3.04% (inactive)
CCC(=O)c1cc2c(C)cc(=O)oc2c(C)c1O	4.77% (inactive)
Cc1cc(C)c2c(-n3cccc3)c(C(=O)NNS(=O)(=O)c3ccc(F)cc3)sc2n1	-2.28% (inactive)
Cc1ccsc1/C=N/NC(=O)c1ccc(-n2cccc2)cc1	-0.71% (inactive)
CC(C)NS(=O)(=O)c1ccc(CCC(=O)Nc2ccc3c(c2)OCO3)cc1	9.11% (inactive)
COc1cccc(S(=O)(=O)Nc2ccc(C(=O)Nc3ccncc3)cc2)c1	-3.5% (inactive)
Cn1c(=O)c2cc(S(=O)(=O)Nc3cc(C(=O)O)cc(C(=O)O)c3)ccc2n(C)c1=O	2.45% (inactive)
Cc1ccccc1CS(=O)(=O)Cc1ccc(C(=O)NCc2ccccn2)o1	11.9% (inactive)
O=C(NC1CCCCC1)NC1CC2CCC(C1)N2C(=S)NCc1ccco1 (configuration not stated)	19.9% (inactive)
COc1ccc(CN2C(=O)c3cccc4cccc(c34)C2=O)cc1	-0.38% (inactive)
N#CC(=NCc1cccnc1)C1=C(O)c2ccccc2C1=O	-2.18% (inactive)
CC(C)c1ccc2oc(-c3ccc(N)cc3)nc2c1	4.91% (inactive)

Compound	inhibition
Cc1ccccc1C(=O)NC1CCN(CC(=O)NCc2ccc(F)cc2)CC1	3.39% (inactive)
NC(CC(=O)O)c1ccc(F)cc1 (configuration not stated)	0.38% (inactive)
CCc1ccc2[nH]c(=O)c(CN(CCN(CC)CC)C(=O)NC3CCCCC3)cc2c1	6.76% (inactive)
CCCCc1nc(NCc2ccccc2)c(C#N)c2c1COC(C)(C)C2	-3.84% (inactive)
O=C1NCCCC1C(=O)N/N=C/c1cccc(Cl)c1 (configuration not stated)	-7.25% (inactive)
COc1ccc(NC(=O)c2ccccc2C)c(OC)c1	5.69% (inactive)
O=C1/C(=C/c2ccc(O)c([N+](=O)[O-])c2)SC(=S)N1Cc1ccccc1	10.2% (inactive)
CC(=O)Nc1ccc(S(=O)(=O)Oc2ccc(/C=N/N=C3/NC(=O)C(CC(=O)O)S3)cc2)cc1 (configuration not stated)	10.6% (inactive)
O=C(NCCc1nc2ccccc2[nH]1)/C(=C/c1ccc2c(c1)OCO2)NC(=O)c1ccccc1Cl	4.92% (inactive)
Cc1ccc(/C=C(\CCC(=O)O)c2nc3ccccc3s2)cc1[N+](=O)[O-]	15.5% (inactive)
Nc1cc(=O)[nH]c(SCC(=O)Nc2ccccc2-c2ccccc2)n1	2.73% (inactive)
Cc1ccc(C(=O)CC2(O)C(=O)Nc3ccccc32)s1 (configuration not stated)	-3.92% (inactive)
O=C(NC1CCCC1)C(c1ccccc1F)N(C(=O)c1ccco1)C1CCCC1 (configuration not stated)	25% (active)
O=C(CCCn1ncn2c(cc3occc32)c1=O)N1CCc2ccccc2C1	2.44% (inactive)
Cc1noc(C)c1S(=O)(=O)N1CCCC(C(=O)N2CCN(C3CCCCC3)CC2)C1 (configuration not stated)	8.08% (inactive)
CNC(=S)N/N=C/c1ccc(-c2ccc(Cl)c([N+](=O)[O-])c2)o1	3.04% (inactive)
CCOC(=O)c1[nH]c2ccc(OC)cc2c1NC(=O)c1cccc(OC)c1	3.82% (inactive)
Cn1c(CNc2ccccc2O)nc2ccccc21	25% (active)
COc1ccc(OC)c(S(=O)(=O)N2CCC(C(=O)NCCc3ccc(OC)c(OC)c3)CC2)c1	-4.37% (inactive)
O=C1CC(N(O)C2CC(=O)N(Cc3ccccc3)C2=O)C(=O)N1Cc1ccccc1 (configuration not stated)	6.83% (inactive)
CC(C)N(C)C1CCN(C(=O)Nc2ccc(Cl)c(Cl)c2)CC1	6.97% (inactive)
CC1(C)CC(=O)C(C=NCCN2CCN(C(=S)NC3CCCCC3)CC2)=C(O)C1	-1.18% (inactive)
CSc1nc2ncc(-c3ccsc3)c(N)n2n1	7.33% (inactive)

Compound	inhibition
Cn1c(SCC(=O)Nc2ccc3c(c2)oc2ccccc23)nnc1-c1ccccc1	25.6% (active)
COc1ccc2nc(SCc3ccccc3C)nc(C)c2c1	2.23% (inactive)
COc1ccc(C2c3[nH]c4ccccc4c3CCN2C(=O)c2ccc(=O)n(C)n2)c(F)c1 (configuration not stated)	-6.53% (inactive)
COc1ccc(-n2ncc(N(C)n3cccc3)c(Cl)c2=O)cc1	4.45% (inactive)
COc1ccc(C(=O)NNC(=O)Nc2ccc(C)cc2)cc1	-2.61% (inactive)
CC1=CC2=NC(=O)CC(C)(C(=O)N(CC(=O)NC(C)C)C3CCCC3)N2C=C1 (configuration not stated)	1.08% (inactive)
CCCCC(CC)CNC(=O)c1cccs1 (configuration not stated)	-3.27% (inactive)
CC(C)Oc1ccc(C(CC(=O)O)NC(=O)C2CCCCC2)cc1 (configuration not stated)	-1.13% (inactive)
CCOC(=O)CC(NC(C)=O)c1ccc([N+](=O)[O-])cc1 (configuration not stated)	2.95% (inactive)
CCOc1ccc(NC(=NCc2ccc3c(c2)OCO3)SC2CC(=O)N(c3ccc(C(=O)O)cc3)C2=O)cc1 (configuration not stated)	1.35% (inactive)
Cn1ncc2cc(NC(N)=S)ccc21	5.67% (inactive)
COCCn1c(-c2ccco2)nc2nc3ccccc3nc21	22.9% (inactive)
CNc1oc(-c2ccc(C)cc2)nc1P(=O)(c1ccccc1)c1ccccc1	-2.06% (inactive)
O=c1[nH]c2ccc(NC(=S)NCc3ccccc3)cc2[nH]1	-4.38% (inactive)
Cc1oc(C(=O)O)cc1COc1ccc2c3c(c(=O)oc2c1C)CCC3	7.51% (inactive)
N#Cc1c(-c2ccccc2)nc(SCC(=O)Nc2nnc(C(F)(F)F)s2)[nH]c1=O	17.8% (inactive)
CCOC(=O)c1[nH]cnc1C(=O)Nc1ccc(C)cc1	2.53% (inactive)
CCOC(=O)N=Nc1c(O)n(CC)c2ccccc12	3.07% (inactive)
CCOC(=O)c1c(C)nc2ccc(Cl)cc2c1-c1ccccc1	5.75% (inactive)
CCc1nn(CCCC(=O)N2CCc3ccccc3C2)c(=O)c2cc3occc3n12	23.8% (active)
Cc1ccc(C(=O)Nc2ccc(Oc3ccc(C(=O)O)c(C(=O)O)c3)cc2)cc1C	5.36% (inactive)
CCOc1cc(/C=C(/C#N)c2nc3ccccc3[nH]2)ccc1Oc1ccc([N+](=O)[O-])cn1	1.44% (inactive)
COC(=O)c1c(C)oc2ccc(NS(=O)(=O)c3cccs3)cc12	6.82% (inactive)

Compound	inhibition
O=C(CSc1ncn[nH]1)NN(c1ccccc1)c1ccccc1	0.8% (inactive)
O=C(c1cccnc1)N1CCN(c2ccc([N+](=O)[O-])cc2Cl)CC1	7.28% (inactive)
O=C(Cn1cc(C(F)(F)F)cc(Cl)c1=O)Nc1cc(S(=O)(=O)N2CCOCC2)ccc1Cl	7.22% (inactive)
CCCOc1ccc(Cc2nc(N)nc(N)n2)cc1	-6.23% (inactive)
CCOC(=O)N1CCN(c2c(N3CCN(c4cccc(C(F)(F)F)c4)CC3)c(=O)c2=O)CC1	4.51% (inactive)
COc1ccc(OC)c2sc(NC(=O)c3ccc(S(=O)(=O)N(C)C)cc3)nc12	23.5% (active)
CCO/C=C1/C(=O)N(c2ccc(OC)cc2)C(=O)c2ccccc21	4.8% (inactive)
COc1ccc(NC(=O)C2C3C=CC(C3)C2C(=O)NCc2ccco2)cc1 (configuration not stated)	4.82% (inactive)
CC(C)C(=O)N1CCC(CN=CC2=C(O)CC(C)(C)CC2=O)CC1	6.11% (inactive)
NC(=O)Cn1c(-c2nonc2N)nc2ccccc21	2.36% (inactive)
Cc1ccc(-c2csc3ncnc(SCC(=O)O)c23)cc1	-4.79% (inactive)
CC(C)c1nc(CNC(=O)CCc2nnc(-c3ccsc3)o2)cs1	-9.81% (inactive)
CCN1C(=O)C2(C(C(=O)c3cc4ccccc4o3)=C(O)C(=O)N2CCCN2CCOCC2)c2ccccc21 (configuration not stated)	2.91% (inactive)
CCN(CC)C(=O)c1ccc(-c2cccs2)s1	2.09% (inactive)
O=C1CCC(=O)N1N1C(=O)C2C3c4ccccc4C(c4ccccc43)C2C1=O (configuration not stated)	0.65% (inactive)
Oc1[nH]c2ccc(Br)cc2c1N=Nc1ccc(C(F)(F)F)cn1	4.3% (inactive)
CCOc1ccc(CCNC(=O)C2CCCN(c3nn4c(=O)cc(C)nc4s3)C2)cc1 (configuration not stated)	1.13% (inactive)
O=C(COc1ccccc1)NNC(=O)COc1ccc([N+](=O)[O-])cc1	0.69% (inactive)
O=C(Cn1nc(Cl)nc1Cl)Nc1ccccc1	0.91% (inactive)
O=C(NCc1ccncc1)C1CCN(S(=O)(=O)Cc2ccccc2)CC1	22.4% (inactive)
CN(C)CCCNc1oc(-c2ccccc2)nc1C#N	5.83% (inactive)
COc1ccc2c(c1)C(=O)N(c1ccccc1OC)C(=O)C2(C)C	11.7% (inactive)
CC(=O)c1sc(-c2ccccc2)cc1NS(=O)(=O)c1ccccc1	-0.36% (inactive)
